# ChEMBL document CHEMBL3988442, “University of Dundee, Small-Polar-MMV Screening Library” (2021)
# For some assays here: Entries with a potency or affinity are not part of this list.
# Columns and labels:
# Design in all cases: scale not given: direction of the effect not stated beside the values
# [1] = biological target: Protein translocase subunit SecA (Escherichia coli (strain K12)) (UniProt P10408); assay: Assay to Identify E. coli SecA ATPase Inhibitors; format: functional; conditions: 30 µM
# [2] = biological target: T1, Ubiquitin-activating enzyme e1, putative (Leishmania donovani (strain BPK282A1)) (UniProt E9BSI1); assay: Leishmania donovani Ubiquitin Activating Enzyme (LdE1); format: functional; conditions: 30 µM
# T1 sequence (whole entry): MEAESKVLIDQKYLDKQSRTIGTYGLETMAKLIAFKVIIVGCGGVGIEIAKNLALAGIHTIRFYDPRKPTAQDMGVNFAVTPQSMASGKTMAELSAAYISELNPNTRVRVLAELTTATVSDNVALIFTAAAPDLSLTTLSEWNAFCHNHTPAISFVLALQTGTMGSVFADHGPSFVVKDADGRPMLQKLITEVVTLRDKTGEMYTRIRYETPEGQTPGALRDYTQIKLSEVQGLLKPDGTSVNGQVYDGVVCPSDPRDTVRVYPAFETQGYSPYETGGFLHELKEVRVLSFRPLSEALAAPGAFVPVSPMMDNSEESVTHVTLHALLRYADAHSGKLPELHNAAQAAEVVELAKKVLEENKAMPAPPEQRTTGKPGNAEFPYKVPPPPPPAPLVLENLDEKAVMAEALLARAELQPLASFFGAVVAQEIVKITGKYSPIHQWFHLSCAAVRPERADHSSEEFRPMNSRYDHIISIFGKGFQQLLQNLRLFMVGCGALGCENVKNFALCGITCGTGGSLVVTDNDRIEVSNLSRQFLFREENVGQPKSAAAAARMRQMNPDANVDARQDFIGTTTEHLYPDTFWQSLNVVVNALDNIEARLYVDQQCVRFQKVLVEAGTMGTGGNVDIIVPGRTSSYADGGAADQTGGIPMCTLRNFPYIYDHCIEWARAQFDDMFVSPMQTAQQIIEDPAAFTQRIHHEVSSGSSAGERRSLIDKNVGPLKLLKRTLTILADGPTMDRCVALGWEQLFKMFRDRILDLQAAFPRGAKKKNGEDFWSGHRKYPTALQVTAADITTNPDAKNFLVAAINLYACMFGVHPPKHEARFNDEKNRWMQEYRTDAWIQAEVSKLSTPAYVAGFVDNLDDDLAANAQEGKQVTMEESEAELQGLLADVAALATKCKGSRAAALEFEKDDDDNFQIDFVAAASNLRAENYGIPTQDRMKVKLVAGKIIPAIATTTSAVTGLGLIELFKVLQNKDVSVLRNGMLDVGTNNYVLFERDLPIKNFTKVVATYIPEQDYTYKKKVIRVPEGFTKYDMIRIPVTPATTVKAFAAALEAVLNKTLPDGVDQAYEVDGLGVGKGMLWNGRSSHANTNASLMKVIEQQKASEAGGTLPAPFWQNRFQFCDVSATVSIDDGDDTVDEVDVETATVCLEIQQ
# [3] = biological target: AMP-activated protein kinase, AMPK (Homo sapiens) (UniProt P54646+O43741+P54619+Q9UGJ0+Q9Y478+Q13131+Q9UGI9); assay: AMP-dependent Kinase enzyme assay. An in vitro enzyme assay that detects ADP turnover that is directly proportional to AMPK activity. This uses naive AMPK that is activated during the assay with MK-8722; format: functional; conditions: 30 µM
# [4] = biological target: Sialic acid-binding Ig-like lectin 9 (Homo sapiens) (UniProt Q9Y336); assay: Hs-Siglec9 ALPHAscreen SOP 20170721; conditions: 10 µM
# Trypanosoma cruzi = assay: Trypanosoma cruzi phosphomannomutase and mannose-1-phosphate guanylyltransferase assay; format: functional; conditions: 10 µM
# [5] = biological target: T2, Arginase-2, mitochondrial (Homo sapiens) (UniProt P78540); assay: in vitro enzyme assay to detect the production of urea directly proportional to the activity of Arginase II; format: functional; conditions: 33.3 µM; also: in the data most compounds retested in dose-response had high values
# T2 sequence (whole entry): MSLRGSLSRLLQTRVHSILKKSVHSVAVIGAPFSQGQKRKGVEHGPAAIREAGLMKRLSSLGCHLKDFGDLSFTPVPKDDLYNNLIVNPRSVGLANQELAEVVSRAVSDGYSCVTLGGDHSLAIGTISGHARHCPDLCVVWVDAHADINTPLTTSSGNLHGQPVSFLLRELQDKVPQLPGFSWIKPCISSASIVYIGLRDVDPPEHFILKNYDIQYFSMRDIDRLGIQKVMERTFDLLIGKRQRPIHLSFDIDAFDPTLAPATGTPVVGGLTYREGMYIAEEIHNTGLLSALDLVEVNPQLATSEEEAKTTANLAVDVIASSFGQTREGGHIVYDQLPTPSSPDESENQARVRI
# [6] = biological target: T3, Proteasome subunit beta (Trypanosoma cruzi) (UniProt O96673); assay: Trypanosoma cruzi proteasome chymotrypsin-like activity (TcProtChymo) assay.; also: in the data most compounds retested in dose-response had high values; format: functional; conditions: 9.37 µM
# T3 sequence (whole entry): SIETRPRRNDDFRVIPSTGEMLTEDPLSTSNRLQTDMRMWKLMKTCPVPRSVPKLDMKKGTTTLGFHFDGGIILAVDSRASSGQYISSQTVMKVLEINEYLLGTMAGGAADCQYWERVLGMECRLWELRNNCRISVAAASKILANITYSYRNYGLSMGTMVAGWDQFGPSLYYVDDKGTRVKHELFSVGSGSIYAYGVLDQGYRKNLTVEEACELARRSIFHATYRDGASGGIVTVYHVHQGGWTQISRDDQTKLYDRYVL
# Homo sapiens = species on record: Homo sapiens; assay: To identify inhibition of the IFN signalling (Jak-Stat) pathway via expression of an eGFP reporter gene under the control of an IFN-stimulated response element (ISRE) containing MxA promoter.; format: functional; conditions: 30 µM
# [7] = biological target: T4, Tyrosyl-tRNA synthetase, putative (Trypanosoma cruzi (strain CL Brener)) (UniProt Q4DSP6); assay: Trypanosoma cruzi tyrosyl tRNA synthetase (TcYRS) _High Tyrosine SOP; format: functional; conditions: 30 µM; also: in the data most compounds retested in dose-response had high values
# T4 sequence (whole entry): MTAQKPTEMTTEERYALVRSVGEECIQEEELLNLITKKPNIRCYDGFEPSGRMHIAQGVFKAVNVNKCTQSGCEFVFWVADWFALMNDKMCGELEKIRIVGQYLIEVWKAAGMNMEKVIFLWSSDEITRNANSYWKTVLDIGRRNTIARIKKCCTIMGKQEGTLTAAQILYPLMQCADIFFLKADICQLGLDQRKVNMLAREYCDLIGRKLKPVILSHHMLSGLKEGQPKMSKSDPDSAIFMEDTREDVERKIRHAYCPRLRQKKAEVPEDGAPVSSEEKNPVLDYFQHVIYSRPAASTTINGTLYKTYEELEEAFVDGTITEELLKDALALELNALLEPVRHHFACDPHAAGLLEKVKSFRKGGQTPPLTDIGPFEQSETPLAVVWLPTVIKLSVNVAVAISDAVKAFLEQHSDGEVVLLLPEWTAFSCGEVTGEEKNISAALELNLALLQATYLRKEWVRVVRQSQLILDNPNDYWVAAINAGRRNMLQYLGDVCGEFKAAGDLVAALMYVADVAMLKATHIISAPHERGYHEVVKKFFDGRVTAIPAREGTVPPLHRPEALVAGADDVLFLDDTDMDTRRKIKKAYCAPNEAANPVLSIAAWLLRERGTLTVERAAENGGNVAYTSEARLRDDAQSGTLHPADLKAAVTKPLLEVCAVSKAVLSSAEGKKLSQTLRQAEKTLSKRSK
# [8] = biological target: T4, Tyrosyl-tRNA synthetase, putative (Trypanosoma cruzi (strain CL Brener)); assay: Trypanosoma cruzi tyrosyl tRNA synthetase (TcYRS) SOP; format: functional; conditions: 30 µM
# [9] = biological target: Chromo domain-containing protein 1 (Saccharomyces cerevisiae (strain ATCC 204508 / S288c) (Baker's yeast)) (UniProt P32657); assay: ScCHD-1 Enzyme Inhibition Assay; format: functional; conditions: 30 µM; also: in the data most compounds retested in dose-response had high values
# Sequence of Chromo domain-containing protein 1 (Saccharomyces cerevisiae (strain ATCC 204508 / S288c) (Baker's yeast)) (P32657 whole entry, the tested form may be a part): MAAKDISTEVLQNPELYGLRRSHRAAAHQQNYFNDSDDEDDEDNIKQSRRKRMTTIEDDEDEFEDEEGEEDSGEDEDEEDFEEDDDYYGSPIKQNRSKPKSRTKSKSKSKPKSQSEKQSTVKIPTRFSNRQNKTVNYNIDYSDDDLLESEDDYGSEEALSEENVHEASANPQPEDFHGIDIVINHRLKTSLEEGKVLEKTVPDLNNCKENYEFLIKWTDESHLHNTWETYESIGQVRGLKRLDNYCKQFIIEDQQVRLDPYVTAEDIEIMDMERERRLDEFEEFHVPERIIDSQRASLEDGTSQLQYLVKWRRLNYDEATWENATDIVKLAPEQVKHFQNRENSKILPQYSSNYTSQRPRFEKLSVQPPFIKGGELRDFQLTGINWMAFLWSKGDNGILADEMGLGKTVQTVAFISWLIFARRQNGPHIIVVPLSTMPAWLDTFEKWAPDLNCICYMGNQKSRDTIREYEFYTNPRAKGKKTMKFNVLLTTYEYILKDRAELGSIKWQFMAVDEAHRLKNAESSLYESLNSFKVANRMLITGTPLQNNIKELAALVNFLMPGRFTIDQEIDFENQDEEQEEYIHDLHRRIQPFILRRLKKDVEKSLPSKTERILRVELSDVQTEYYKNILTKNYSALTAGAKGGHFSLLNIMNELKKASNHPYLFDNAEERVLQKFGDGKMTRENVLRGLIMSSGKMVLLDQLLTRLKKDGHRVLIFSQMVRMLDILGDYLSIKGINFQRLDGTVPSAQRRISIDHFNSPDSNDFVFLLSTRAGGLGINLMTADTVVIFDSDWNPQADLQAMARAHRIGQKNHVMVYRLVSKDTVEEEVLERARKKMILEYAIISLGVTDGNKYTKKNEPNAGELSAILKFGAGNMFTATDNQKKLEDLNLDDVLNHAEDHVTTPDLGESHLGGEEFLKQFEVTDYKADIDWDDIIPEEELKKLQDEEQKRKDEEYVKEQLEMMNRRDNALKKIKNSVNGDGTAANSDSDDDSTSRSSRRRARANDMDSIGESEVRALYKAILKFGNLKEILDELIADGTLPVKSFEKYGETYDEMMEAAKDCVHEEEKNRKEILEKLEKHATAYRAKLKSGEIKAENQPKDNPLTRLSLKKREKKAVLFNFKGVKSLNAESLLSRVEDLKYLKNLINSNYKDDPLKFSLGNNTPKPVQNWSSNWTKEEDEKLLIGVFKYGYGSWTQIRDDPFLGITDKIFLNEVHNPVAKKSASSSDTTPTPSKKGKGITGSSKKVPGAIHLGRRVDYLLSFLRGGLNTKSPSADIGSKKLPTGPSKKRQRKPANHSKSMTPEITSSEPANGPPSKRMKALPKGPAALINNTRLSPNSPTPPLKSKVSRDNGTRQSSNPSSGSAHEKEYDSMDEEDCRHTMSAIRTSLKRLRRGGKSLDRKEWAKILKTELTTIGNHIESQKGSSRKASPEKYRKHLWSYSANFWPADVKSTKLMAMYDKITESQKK
# Sequence of Sialic acid-binding Ig-like lectin 9 (Homo sapiens) (Q9Y336 whole entry): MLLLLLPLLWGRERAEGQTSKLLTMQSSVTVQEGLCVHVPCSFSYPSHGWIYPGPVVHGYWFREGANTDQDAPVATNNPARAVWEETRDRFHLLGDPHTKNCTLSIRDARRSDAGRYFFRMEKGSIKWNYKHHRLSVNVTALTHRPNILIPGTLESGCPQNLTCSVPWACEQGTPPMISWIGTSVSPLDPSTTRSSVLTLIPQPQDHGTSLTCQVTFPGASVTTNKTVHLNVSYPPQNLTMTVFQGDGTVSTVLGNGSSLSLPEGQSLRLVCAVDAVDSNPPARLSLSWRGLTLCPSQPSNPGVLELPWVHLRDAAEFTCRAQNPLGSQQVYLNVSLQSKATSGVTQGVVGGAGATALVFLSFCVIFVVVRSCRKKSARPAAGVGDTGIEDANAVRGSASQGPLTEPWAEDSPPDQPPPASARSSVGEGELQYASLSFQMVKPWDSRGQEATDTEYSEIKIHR
# Sequence of Protein translocase subunit SecA (Escherichia coli (strain K12)) (P10408 whole entry): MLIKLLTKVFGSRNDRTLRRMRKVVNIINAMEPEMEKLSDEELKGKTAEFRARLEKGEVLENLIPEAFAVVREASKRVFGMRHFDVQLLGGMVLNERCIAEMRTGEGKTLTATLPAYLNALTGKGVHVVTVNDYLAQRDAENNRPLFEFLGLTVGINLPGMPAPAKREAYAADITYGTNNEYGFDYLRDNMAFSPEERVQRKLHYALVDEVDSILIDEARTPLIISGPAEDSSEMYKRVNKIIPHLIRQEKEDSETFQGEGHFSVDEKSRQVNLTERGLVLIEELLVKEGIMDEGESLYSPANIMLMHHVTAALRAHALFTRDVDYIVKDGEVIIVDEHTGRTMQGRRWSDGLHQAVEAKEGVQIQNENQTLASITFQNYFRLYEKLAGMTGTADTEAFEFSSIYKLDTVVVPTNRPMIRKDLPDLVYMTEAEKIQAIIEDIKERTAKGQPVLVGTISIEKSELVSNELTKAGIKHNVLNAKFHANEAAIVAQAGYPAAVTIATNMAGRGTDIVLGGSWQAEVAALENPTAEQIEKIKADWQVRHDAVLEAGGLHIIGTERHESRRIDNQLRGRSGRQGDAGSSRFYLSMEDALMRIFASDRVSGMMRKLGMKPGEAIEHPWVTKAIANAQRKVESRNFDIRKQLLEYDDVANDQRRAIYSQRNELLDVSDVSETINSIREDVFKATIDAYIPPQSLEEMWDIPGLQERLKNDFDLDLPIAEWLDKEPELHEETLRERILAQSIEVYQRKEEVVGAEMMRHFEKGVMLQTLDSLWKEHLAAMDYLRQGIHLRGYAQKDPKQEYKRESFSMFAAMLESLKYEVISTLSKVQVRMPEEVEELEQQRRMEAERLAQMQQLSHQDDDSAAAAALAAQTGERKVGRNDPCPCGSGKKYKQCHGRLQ
Compound,Percent Effect [1],Percent Effect [2],Percent Effect [3],Percent Effect [4],Percent Effect (Trypanosoma cruzi),Percent Effect [5],Percent Effect [6],Percent Effect (Homo sapiens),Percent Effect [7],Percent Effect [8],Percent Effect [9]
Cc1nccc(-c2cccc(NCC(=O)N3CCc4sccc4C3)c2)n1,-1.56%,2.63%,49.8%,-3.82%,4.76%,-1.8%,6.68%,-23.6%,11.3%,30.9%,-8.23%
Cc1ncc2c(n1)CN(Cc1nnc(-c3occc3C)o1)CC2,-2.4%,18.9%,-24.9%,14.5%,6.04%,2.03%,6.82%,-0.684%,22.8%,30.5%,-8.36%
Cc1ccc(-c2nnc(CN3CCOC(Cn4cccn4)C3)o2)cc1 (stereo unspecified),-4.11%,10.1%,-1.13%,4.66%,0.661%,3.42%,7.45%,4.27%,2.46%,11.4%,-5.6%
CC(NC(=O)Nc1cccnc1N1CCCC1)c1nncn1C (stereo unspecified),-3.96%,5.41%,-24%,2.82%,7.45%,-2.81%,-0.901%,23.6%,5.42%,16.1%,-9.41%
NC(=O)N1CCC2(CC1)CN(c1ccsc1)C(=O)CO2,-5.13%,10.7%,4.87%,0.623%,-7.68%,-3.96%,-2.38%,11%,-3.19%,-1.28%,-2.23%
OC1(Cn2ccc3ccncc32)CCN(Cc2ccccn2)CC1,0.875%,6.76%,1.5%,0.0823%,-10.7%,2.55%,8.42%,17.6%,-1.07%,9.09%,-2.25%
Cc1cnn(CCNCC(O)COc2ccc(Cl)cc2)c1 (stereo unspecified),-3.71%,10.1%,0.158%,12.9%,3.12%,0.76%,-1.88%,-3.16%,3.45%,8.86%,-2.04%
Cn1cc(C2CCCN2Cc2csc(-c3ccsc3)n2)cn1 (stereo unspecified),-1.56%,-2.53%,-11.2%,3.12%,-7.46%,0.76%,3.36%,8.82%,-24.1%,3.8%,-2%
Cc1cc(C)n(C2CN(CC(=O)NCC(C)(C)N3CCOCC3)C2)n1,-1.83%,8.86%,2.81%,2.3%,-1.13%,-0.645%,8.92%,20.1%,5.21%,15.2%,-7.96%
COc1ccc(F)cc1C(C)NC(=O)c1nnc(C)s1 (stereo unspecified),-4.77%,-2.7%,0.954%,-9.5%,-2.05%,0.248%,-4.89%,-14.3%,-3.23%,-1.24%,3.82%
CCCNC(=O)CNc1cc(C(=O)N2CCSCC2)ccc1C,-4.74%,5.48%,-4.24%,9.22%,8.73%,-4.39%,7.28%,2.79%,5.21%,11.1%,-9.2%
CCOc1ccc(C(C)NC(=O)N2CCC(C(N)=O)CC2)cc1OC (stereo unspecified),-4.66%,10.8%,4.64%,6.99%,6.76%,1.43%,14.7%,4.99%,5.82%,12.2%,-0.606%
Cc1nc([C@@H]2C[C@@H]3CCN(C(=O)c4ccnnc4)C[C@H]3O2)sc1C,-3.66%,18.2%,-2.5%,-0.581%,5.42%,1.94%,14.4%,16.5%,4.23%,16.7%,-7.55%
COCC(c1cccc(C(F)(F)F)c1)N(C)C(=O)c1cc(C)no1 (stereo unspecified),-0.889%,13.2%,1.05%,-2.93%,0.564%,4.98%,6.68%,10.2%,1.47%,19.5%,-12.2%
COc1ccc(CN2CC[C@@H](O)[C@@H]2Cc2ccccc2)cc1,-7.82%,-1.33%,7.1%,-1.98%,-0.589%,-6.16%,0.924%,9.5%,-3.17%,-2.56%,-5.37%
O=C(NCCn1ccnc1)NCC(c1ccco1)N1CCCCC1 (stereo unspecified),-3.12%,2.6%,4.65%,2.57%,-4.41%,1.9%,3.64%,13.9%,2.86%,2.35%,-18.2%
